Data as given in ChEMBL document CHEMBL4513216, “Probing the Open Global Health Chemical Diversity Library for Multistage-Active Starting Points for Next-Generation Antimalarials” (ACS Infect Dis, 2020).
Hit rate of the full screen: of about 68,000 compounds, about 2,700 (4%) showed an effect of 50% or more. The full list was thinned out, with strong results kept by preference.

These compounds were tested on Plasmodium berghei (assay: Screen against P. berghei liver stage (PbLuc), transformed with Luciferase, at 2uM). Settings: tested at 2 uM.
Type: functional, HepG2

| Structure (SMILES) | INHIBITION [%] |
| --- | --- |
| COCCCNC(=O)c1cc(-c2cnc(N(C)C)nc2)cn1CC1CC1 | 58.6 |
| Cc1noc(CNC(=O)[C@@H](C)NC(=O)OC(C)(C)C)n1 | -29.78 |
| CCn1c(C)cc(C(=O)N2CCC(Nc3ccc(C)nn3)CC2)c1C | 13.88 |
| CC(C)CN(CC(O)c1ccc(F)cc1)C(=O)c1cnsn1 (configuration not stated) | -36.72 |
| N#CCCN(Cc1cccnc1)C(=O)c1ccc(OCC2CC2)cc1 | 56.89 |
| CC(O)CN1CCN(C(=O)c2ccn(-c3cccc(Cl)c3)n2)CC1 (configuration not stated) | -42.32 |
| Cc1ccc(CNC(=O)NC(C)Cn2cccn2)cn1 (configuration not stated) | 49.01 |
| CC(C)c1nn(C)c(N(C)C)c1CNCc1cccc(CN(C)C)c1 | -36.7 |
| Cc1c(Cl)c(C(=O)N2CC(c3cccnc3)C2)nn1C | 7.62 |
| O=C(NC1CC1)c1cc(NC(=O)N2CCOCC2)ccc1Cl | 64.9 |
| CSc1ccc(C(C)NC(=O)c2cc(C)on2)cc1 (configuration not stated) | -121.09 |
| O=C(C1CCCC1)N1C[C@@H]2CCNC[C@@H]21 | 34.79 |
| CNc1nc2c(s1)C(=O)CN(C(=O)NCc1ccccc1)C2 | 16.51 |
| Nc1nc(CN2CCCCC2Cn2cncn2)nc2ccccc12 (configuration not stated) | -42.37 |
| Cc1nccc(NCc2cc3n(n2)CCCN(S(C)(=O)=O)C3)n1 | 8.89 |
| CCc1ccc(O)c(C(=O)N2CCN(CC(=O)N(C)C)CC2)c1 | 55.26 |
| Cc1noc(C)c1CC(=O)N1CCC(Nc2cccnn2)CC1 | -57.89 |
| Cc1ccc(CC(=O)Nc2cc(C(C)C)n[nH]2)cn1 | 29.54 |
| O=C(NS(=O)(=O)c1cc(Cl)ccc1Cl)c1cccc2c1OCCO2 | -55.23 |

| Structure (SMILES) | INHIBITION [%] |
| --- | --- |
| COc1ccc(-c2cnc(CN3CCCC3Cn3cccn3)o2)cc1 (configuration not stated) | -36.73 |
| Cc1nc(NCc2ccccn2)c2c(n1)c(C)nn2C | -40.15 |
| O=C(Cc1ccc(O)c(Cl)c1)N1CCN(CC2CC2)[C@@H]2CS(=O)(=O)C[C@@H]21 | -3.88 |
| Cc1nc(N2C[C@H]3CC[C@@H](C2)N3)nc2cc(S(C)(=O)=O)ccc12 | 77.42 |
| Cc1noc(OCC(=O)N2CCCCC2C)n1 (configuration not stated) | 50.32 |
| CCCc1cc(N(CCOC)CC(F)F)n2ncnc2n1 | 55.18 |
| O=C(c1[nH]nc2c1CCCC2)N1CCC(OCCN2CCCCC2)C1 (configuration not stated) | 8.14 |
| COc1ccc(-c2cc3nc([C@H](C)NC(=O)C4CC4)nn3cn2)cc1 | 20.72 |
| Cn1ccnc1CN1CCCN(C(=O)c2ccc3[nH]nnc3c2)CC1 | -56.99 |
| CCc1cc(CNC(=O)N(C2CC2)C(C)c2ccco2)on1 (configuration not stated) | -27.89 |
| CC(C)COCCC(=O)Nc1c(-c2ccc(F)cc2)ncn1C | 60.43 |
| Cc1cc(N2CCN(Cc3ccccc3)CC(O)C2)cc(C)n1 (configuration not stated) | 74.94 |
| CC(C)(C)C(=O)NCCNCc1ccc(Cl)c2cccnc12 | -53.16 |
| Cc1cc(C)n(C2CN(CC(O)c3ccc(F)cc3)C2)n1 (configuration not stated) | -26.11 |
| CCCS(=O)(=O)N1C[C@H]2CC[C@@H](C1)N(Cc1cscn1)C2=O | 36.28 |
| Cc1c(C(=O)N2CCC(C(O)c3ccc(Cl)cc3)CC2)cnn1C (configuration not stated) | 10.22 |
| COCCN1C[C@@H]2[C@@H](OC)CCN(Cc3ccsc3)[C@@H]2C1 | 20.91 |
| CC(C)NC(=O)c1nnn(-c2ccc(F)cc2)c1C1CC1 | 3.89 |
| COCCCNC(=O)c1cn(C(C)C)cc2c(=O)[nH]nc1-2 | 15.34 |

| Structure (SMILES) | INHIBITION [%] |
| --- | --- |
| CC[C@@H]1N(CC2CCOCC2)CCC[C@]12CCC(=O)N2 | 20.88 |
| CC(C)c1nc(CN2CCCC2Cn2cncn2)no1 (configuration not stated) | -13.92 |
| CCN(CC)C(CNC(=O)c1cccnc1-n1cncn1)c1ccsc1 (configuration not stated) | 28.81 |
| Cc1ccccc1-c1noc(C2CC(C(C)C)=NO2)n1 (configuration not stated) | -10.37 |
| Cc1cncc(C(=O)N2CC[C@@]3(C[C@H](NS(C)(=O)=O)CCO3)C2)c1 | 17.83 |
| COC[C@]1(O)CCN(Cc2cnc(N3CCOCC3)nc2)CC1(C)C | 52.31 |
| CCCNC(=O)C1CCN(Cc2csc(C(C)(C)C)n2)CC1 | -21.58 |
| COc1ccc(S(=O)(=O)NC(=O)COC2CCCC2)cc1 | -43.47 |
| Cc1ccnc(C2(C)CCCN2S(=O)(=O)c2c(C)noc2C)n1 (configuration not stated) | 15.61 |
| CCCS(=O)(=O)NC(=O)c1ccc(Br)o1 | 56.8 |
| CN(Cc1ccc(F)cc1F)CC(C)(CO)CO | 38.67 |
| Cn1c(=O)[nH]c2cc(C(=O)OCC(F)F)ccc21 | -67.78 |
| CCc1ccc2c(c1)C(CCNC(=O)Cc1ccc(F)cc1)C(=O)N2 (configuration not stated) | 33.22 |
| Cc1cc(C(=O)N2C[C@@H](C(=O)O)[C@H](C(C)C)C2)cs1 | -3.66 |
| CCN1CCN(C2CCN(C(C(N)=O)c3ccccc3)CC2)C1=O (configuration not stated) | -42.16 |
| CCCNC(c1cccnc1)c1ccc(F)cc1F (configuration not stated) | -3.32 |
| COCCNC(=O)Cn1c(-c2cccc(F)c2)nc(C)c(CCO)c1=O | -4.75 |
| CCC(C)NC(=O)c1cc(S(=O)(=O)N(C)C)c(C)s1 (configuration not stated) | 25.9 |
| CNC(=O)CS(=O)(=O)C1CCN(S(=O)(=O)c2cccc(Cl)c2C)CC1 | -52.21 |
